Screening data from PubChem BioAssay.
p53 reactivator = restores transcriptional activity of mutant p53; H1299 p53-A138V BP100-luciferase reporter, luminescence, 24 h; Potency, µM (doses to about 92.2 µM), most hits filed as activators; hit rate 0.063% among 320,000; AID 504706; note: nearly all actives have a fitted effect of over 45% in size
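p53-null H1299 cells stably carrying temperature-sensitive p53-A138V and a BP100-luciferase reporter were pinned with compounds (4-point, 1:5 series) and held 24 hrs at 37 deg C. Luminescence was read 10 min after detection reagent.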
NPC1 promoter act = activators of NPC1 promoter. hit rate 2.4% among 320,000. Potency, µM (highest dose often 9.22 µM), most hits filed as activators. AID 485313. Huh7 NPC1 promoter luciferase reporter, 24 h; note: nearly all actives have a fitted effect of over 60% in size
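Luminescence read-out of NPC1 promoter-driven luciferase in stably transfected Huh7 cells; compounds delivered in DMSO and left 24 h at 37C, 5% CO2, qHTS titration format.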
Rab9 prom act = Rab9 promoter activation; AID 485297; Potency, µM (highest dose often 9.22 µM), usual class: activators; hit rate 2.8% among 320,000; Huh7 Rab9 promoter-luciferase reporter, luminescence, 24 h; note: nearly all actives have a fitted effect of over 60% in size
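Huh7 cells stably carrying a Rab9 promoter-luciferase reporter, 1500 cells per well in OP-MEM I with 10% FBS, treated with compound 24 hours at 37C. Luciferase activity read by luminescence after 10 minutes with Amplite reagent.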
SMN2 splice up = SMN2 splice variant enhancement; Potency, µM (series often up to 46.1 µM), hits mostly activators; hit rate 2.8% among 210,000; HEK293 SMN2-luciferase splicing reporter, luminescence, 30-36 h; note: nearly all actives have a fitted effect of over 55% in size
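qHTS luciferase splicing reporter: luminescence rises when SMN2 exon 7 is included in transfected HEK293 cells. Compound exposure lasted 30-36 h at 37C, with 4.5 mM final sodium butyrate as control, followed by a ONE-Glo read.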
ELG1 genotox = induces genotoxicity in HEK293T cells with luciferase-tagged ELG1; HEK293T ELG1-luciferase reporter, luminescence, 16 h; Potency, µM (doses to about 46 µM), hits mostly activators; hit rate 1.3% among 330,000; note: nearly all actives have a fitted effect of over 60% in size
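Screening used a luciferase reporter fused to human ELG1 in HEK293T cells. Luminescence was read on a CCD plate imager after 16 hr exposure and 30 min ONE-Glo incubation.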
FLuc counter = inhibits or activates purified firefly luciferase, miR-21 counter-screen; P08659; Potency, µM (highest dose often 57.5 µM), usual class: inhibitors; purified FLuc, Km substrates, luminescence inhibition; hit rate 6.9% among 360,000; note: nearly all actives have a fitted effect of over 55% in size
Target sequence (P08659 whole entry, looked up): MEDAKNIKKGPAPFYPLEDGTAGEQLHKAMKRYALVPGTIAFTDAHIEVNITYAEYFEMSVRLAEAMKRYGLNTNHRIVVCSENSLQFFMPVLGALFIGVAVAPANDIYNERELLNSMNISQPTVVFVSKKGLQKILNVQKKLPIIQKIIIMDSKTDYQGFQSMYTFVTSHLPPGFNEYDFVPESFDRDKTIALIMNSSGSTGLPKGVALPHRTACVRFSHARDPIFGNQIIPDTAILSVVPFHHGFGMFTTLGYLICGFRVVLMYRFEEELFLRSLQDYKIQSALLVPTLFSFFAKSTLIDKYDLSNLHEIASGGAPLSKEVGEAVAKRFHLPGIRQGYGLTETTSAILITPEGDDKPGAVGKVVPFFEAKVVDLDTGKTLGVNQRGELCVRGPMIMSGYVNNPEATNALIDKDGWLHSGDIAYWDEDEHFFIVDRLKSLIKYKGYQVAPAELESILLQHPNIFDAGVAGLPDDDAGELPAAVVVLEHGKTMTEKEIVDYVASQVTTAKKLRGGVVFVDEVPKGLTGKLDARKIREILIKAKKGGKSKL
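Purified P. pyralis luciferase (10nM final) with 10uM D-luciferin and 10uM ATP (Km levels) in 50mM Tris acetate pH 7.5, 10mM Mg acetate, 0.01% Tween-20, 0.05% BSA; qHTS 6-point titration, ~60 µM downward; luminescence read.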
Large screens that a line does not name were inactive. Most compounds without a hit are left out; they make up all but 7.3% or so of the library. Calls come from the whole dose curve; as a rule, active = well fitted curve in the direction sought with a large enough effect; inconclusive = small, poorly fitted or top-dose-only effect, or another doubt; inactive = no such curve, though single readings can be large; an effect the other way counts as inactive or inconclusive.

CCC(=O)N1CCN(c2ccc(NC(=O)c3ccc4c(c3)OCCO4)cc2)CC1	ELG1 genotox inconclusive
c1ccc(COc2ccc(OCCN3CCCCC3)cc2)cc1	p53 reactivator inconclusive, FLuc counter inconclusive
Cc1ccc(NC(=O)CCn2nc(C)c(S(=O)(=O)N3CCCCC3)c2C)cc1Cl	none (no result: p53 reactivator, NPC1 promoter act, Rab9 prom act, SMN2 splice up, ELG1 genotox)
CC(C)(C)CC(=O)Nc1ccc(-c2cn3cccnc3n2)cc1	NPC1 promoter act 2.82µM, Rab9 prom act inconclusive, ELG1 genotox inconclusive, FLuc counter 9.53µM (no result: SMN2 splice up)
O=C(Cc1ccccc1F)Nc1ccc2c(c1)CCC2	p53 reactivator inconclusive, NPC1 promoter act 2µM, Rab9 prom act 3.2µM, ELG1 genotox 15µM, FLuc counter 7.6µM (no result: SMN2 splice up)
CCN(CC)S(=O)(=O)c1cccc(NC(=O)/C=C/c2ccc([N+](=O)[O-])cc2)c1	none
Cc1c(/C(O)=C2\C(=O)C(=O)N(CCN(C)C)C2c2ccccc2)cnn1-c1ccccc1 (configuration not stated)	ELG1 genotox inconclusive, FLuc counter 17µM (no result: SMN2 splice up)
COC(=O)c1ccc(-c2ccc(/C=N/NC(=O)Cc3nnc(N)s3)o2)cc1	NPC1 promoter act 4.5µM, Rab9 prom act inconclusive, FLuc counter inconclusive (no result: SMN2 splice up)
Cc1ccc(NC(=S)NC(=O)c2sc3ccccc3c2Cl)c(C(=O)O)c1	FLuc counter 27µM
CCOc1cc(/C=C/c2cc(C(=O)O)c3ccccc3n2)ccc1OC	p53 reactivator inconclusive, NPC1 promoter act inconclusive, Rab9 prom act inconclusive, SMN2 splice up 22.4µM, ELG1 genotox inconclusive, FLuc counter 1.35µM
Cc1ccccc1C1=N/C(=C/c2cccs2)C(=O)O1	FLuc counter 3.4µM
CN=C1S/C(=C\c2ccc(Cl)cc2)C(=O)N1C	none (no result: SMN2 splice up)
Cc1ccc(-n2cc(C(=O)c3ccccc3O)cn2)cc1	NPC1 promoter act 0.562µM, Rab9 prom act inconclusive, ELG1 genotox inconclusive, FLuc counter 0.301µM
CCOC(=O)CSc1nc2ccc(N)cc2s1	FLuc counter 19µM
COCCn1c(C)cc(O)c(C(c2ccccc2OC)N2CCCCC2)c1=O (configuration not stated)	none (no result: p53 reactivator, NPC1 promoter act, Rab9 prom act, SMN2 splice up, ELG1 genotox)
CC(=NC1CCCC1)c1c(C)[nH]n(-c2nc3ccccc3s2)c1=O	p53 reactivator inconclusive, NPC1 promoter act inconclusive, Rab9 prom act inconclusive, SMN2 splice up inconclusive, ELG1 genotox inconclusive, FLuc counter 3.4µM
CCOc1ccc(CNC(=O)Cn2ncc3c(=O)oc4ccc(C)cc4c32)cc1	none (no result: p53 reactivator, NPC1 promoter act, Rab9 prom act, ELG1 genotox)
CCC(=O)c1ccc(N2CCCC2)c(F)c1	p53 reactivator inconclusive, FLuc counter 17µM
Cc1cc(Br)ccc1OCC(=O)NC1CCCC1	ELG1 genotox inconclusive, FLuc counter inconclusive (no result: SMN2 splice up)
OCCNc1nc(Nc2ccccc2)nc2ccccc12	FLuc counter inconclusive
O=C(Nc1ccc(Br)cc1)C1OCCc2ccccc21 (configuration not stated)	Rab9 prom act inconclusive, FLuc counter 17µM (no result: SMN2 splice up)
Nc1c(-c2ccccc2)n[nH]c1-c1ccccc1	p53 reactivator inconclusive, NPC1 promoter act 2.8µM, Rab9 prom act inconclusive, SMN2 splice up 13µM, ELG1 genotox inconclusive
C/C(=N\Nc1nc(C)cc(C)n1)c1ccc(C)o1	none (no result: SMN2 splice up)
COC(=O)c1ccc(C(=O)OC)c(NC(=S)N2CCC(C)CC2)c1	none
O=C(O)c1ccc(/C=N/NC(=O)c2cc(-c3ccc4c5c(cccc35)CC4)n[nH]2)cc1	FLuc counter 21µM
CCCCCn1cc2c(c1-c1ccc(Br)cc1)c(=O)n(C)c(=O)n2C	none (no result: p53 reactivator, NPC1 promoter act, Rab9 prom act, ELG1 genotox)
COc1ccc(-c2nsc(NC(=O)c3oc4ccccc4c3C)n2)cc1	FLuc counter inconclusive (no result: p53 reactivator, NPC1 promoter act, Rab9 prom act, ELG1 genotox)
O=C(Nc1ccccc1)c1ccc(CSc2ccccn2)cc1	p53 reactivator inconclusive, NPC1 promoter act 1.26µM, Rab9 prom act 1.58µM, SMN2 splice up 22.4µM, ELG1 genotox inconclusive, FLuc counter 2.13µM
Cc1ccc(C(=O)CCC2CCCC2=O)cc1 (configuration not stated)	p53 reactivator inconclusive, NPC1 promoter act 3.98µM, Rab9 prom act inconclusive, SMN2 splice up inconclusive, ELG1 genotox inconclusive, FLuc counter 12µM
COCC(=O)N(C)c1nnc(-c2ccccn2)s1	p53 reactivator inconclusive, SMN2 splice up 20µM, ELG1 genotox 20.6µM, FLuc counter inconclusive
CSc1ccc(CCNC(=O)c2cc(C)nc3c2c(C)nn3-c2ccccc2)cc1	none (no result: p53 reactivator, NPC1 promoter act, Rab9 prom act, SMN2 splice up, ELG1 genotox)
